Results taken from PubChem BioAssay (NCI).
Several values for one entry are separate records, joined by “and”; a condition that tells them apart may be missing. Identical values can stand only once. Compounds without any hit were thinned out: in the full panel of roughly 79,000, 15% have a hit. No stated cut-off is given here; in the data, active means growth inhibition above about 70%; inactive means the rest.

Key:
[1] = NCI Yeast Anticancer Drug Screen. Data for the rad50 strain (AID 155);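 further: 0% = growth of vehicle-only cultures of the same strain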; conditions: S. cerevisiae rad50 strain growth inhibition; at 50.0 µM; hits give high values
Procedure, shortened: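 Vehicle-treated cultures provide the reference for the growth inhibition reported for compound-exposed, repair-deficient yeast.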

[2] = NCI Yeast Anticancer Drug Screen. Data for the mec2-1 strain (AID 157); conditions: S. cerevisiae mec2-1 strain, at 50.0 µM, hits give high values
Procedure, shortened: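 Using mec2-1 yeast: add compound, measure growth, express inhibition versus vehicle-treated cultures.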

[3] = NCI Yeast Anticancer Drug Screen. Data for the sgs1 mgt1 strain (AID 161);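 further: 0% = growth of cultures given vehicle only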; conditions: S. cerevisiae sgs1 mgt1 strain, at 50.0 µM, hits give high values
Procedure, shortened: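 Compounds are added to genetically altered yeast, and growth is compared with cultures given vehicle alone to give percent inhibition.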

[4] = NCI Yeast Anticancer Drug Screen. Data for the cln2 rad14 strain (AID 165);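 further: 0% = growth equal to vehicle treated cultures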; conditions: S. cerevisiae cln2 rad14 strain, at 50.0 µM, hits give high values
Procedure, shortened: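 Yeast strain cln2 rad14, bearing defects in cell cycle control and DNA repair, serves as the test system; values reflect growth inhibition compared with vehicle.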

[5] = NCI Yeast Anticancer Drug Screen. Data for the bub3 strain (AID 167); conditions: S. cerevisiae bub3 mutant strain, at 50.0 µM, hits give high values
Procedure, shortened: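 Mutant yeast screening strain plus compound; vehicle-treated cultures serve as the 0% inhibition reference.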

[6] = NCI Yeast Anticancer Drug Screen. Data for the mlh1 rad18 strain (AID 175); conditions: S. cerevisiae mlh1 rad18 strain growth inhibition; at 50.0 µM; hits give high values
Procedure, shortened: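 Steps: expose repair-defective yeast to compound; measure growth; express inhibition against vehicle-treated controls.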

Measured: growth inhibition

NNC(=S)NN
inactive: [1] 4.95% | [2] 4.3% | [3] 1.7% | [4] -15.4% | [5] -2.6% | [6] 35.6%

Oc1ccc2ccccc2c1N=Nc1ccccc1
inactive: [1] -10.8% and 10.3% | [2] -6.5% and -18.8% | [3] -12.6% and -7.95% | [4] -21.9% and -9.7% | [5] 0.9% and -18.4% | [6] 3.1% and 2.3%

C[CH2][Sn]([CH2]C)([n]1c(C)nc2ccccc21)[n]1c(C)nc2ccccc21
inactive: [1] -11.8% | [2] 2.95% | [3] -19.3% | [4] 0.3% | [5] 10.3% | [6] -12.8%

O=N[O-].O=N[O-].[Co].[NH2-].[NH2-].[NH2-].[NH2-]
inactive: [1] 0.1% | [2] -11.5% | [3] -3.5% | [4] -14.3% | [5] 2.15% | [6] 26.9%

O=[N+]([O-])c1ccc(Cl)c(Cl)c1
inactive: [1] 20.9% | [2] -4.6% | [3] -8.5% | [4] -37.5% | [5] -5% | [6] 26.1%

O=C(CS(=O)(=O)O)Nc1ccccc1
inactive: [1] 36.8% | [2] 11.9% | [3] 27.9% | [4] 14.7% | [5] 17.1% | [6] 22.2%

NNc1cccc2c1CCC(N)C2 (stereo not drawn)
inactive: [1] -0.35% | [2] 21.7% | [3] 6.35% | [4] -11.4% | [5] 5% | [6] 9.65%

C[N+]1(CC2CC2)C2CC(OC(=O)C(CO)c3ccccc3)CC1C1OC12 (stereo not drawn)
inactive: [1] 11.1% | [2] 23.9% | [3] 10.7% | [4] 9.55% | [5] -0.6% | [6] -33.5%

CCC1=CC2CN3CCc4c([nH]c5ccccc45)C(C(=O)OC)(C2)C13 (stereo not drawn)
inactive: [1] 30.2% and -9.75% | [2] -26.9% and -17.9% | [3] -12.8% and -33.1% | [4] -19.3% and -6.65% | [5] -2.3% and -38.2% | [6] -17.6% and -19.2%

COc1cc(C(CC(C)=O)c2cc3c(cc2OC(C)=O)OCO3)cc(OC)c1OC (stereo not drawn) (tested in a mixture with another compound)
inactive: [1] 5.1% | [2] 8.6% | [3] 17.2% | [4] 2.45% | [5] 5.15% | [6] 23.8%

CCOC(=O)C(C(=O)OCC)P(=S)(S)c1ccccc1 (stereo not drawn)
inactive: [1] 6.2% | [2] -33.9% | [3] -11.2% | [4] 9.2% | [5] -9.6% | [6] -10.1%

O=C1NC(=O)C2(CCc3ccc(N(CCCl)CCCl)cc32)N1 (stereo not drawn)
inactive: [1] 14.1% | [2] -19.5% | [3] -4.75% | [4] 11.9% | [5] -16.6% | [6] 11.1%

NC(C(=O)[O-])C(=O)[O-].NC1CCCCC1N.[Pt+4]
inactive: [1] 7.35% | [2] -5.95% | [3] 5.75% | [4] -31.6% | [5] -17.9% | [6] -3.2%

O=C(O)COc1ccc(Cl)cc1Cl (tested in a mixture with another compound)
inactive: [1] -0.5% | [2] -3.35% | [3] 14.7% | [4] -19.1% | [5] -9.5% | [6] -0.9%

COc1cc2c(c(Oc3ccc(C)cc3)c1)CN(C)CC2
inactive: [1] 32.4% | [2] 19.3% | [3] 47.9% | [4] 39.7% | [5] 63.6% | [6] 58.8%

O=C(/C=C/c1ccccc1)Nc1ccc(Cl)cc1C(=O)c1ccccc1
inactive: [1] -2.6% | [2] 14.8% | [3] 7.6% | [4] -6.6% | [5] 40.4% | [6] 20.4%

CC(=O)OC1(c2nccc3ccccc23)CCN(Cc2ccccc2)CC1
inactive: [1] 17.8% | [2] 9.45% | [3] 6.8% | [4] -8.3% | [5] 7.25% | [6] 12%

Cn1c(O)c(C(=O)NC2CCCCC2)c(=O)n(C)c1=S
inactive: [1] -6.1% | [2] 12.2% | [3] 18.9% | [4] 27.6% | [5] 8.5% | [6] 13.1%

CCN1C[C@]2(C)CC[C@H](O)C34C1C(C[C@@H]32)[C@@]1(O)CC[C@H]2C[C@@H]4[C@@H]1[C@H]2O
inactive: [1] 19.4% | [2] 1.15% | [3] -1.45% | [4] 23.8% | [5] 6.7% | [6] 31.2%

CC(=O)c1ccccc1N=Nc1ccc(N(CCCl)CCCl)cc1
inactive: [1] -9.5% | [2] -5.5% | [3] 0.15% | [4] 18% | [5] 15.2% | [6] -0.05%

CN1CCCC2(CCCc3ccccc32)C1 (stereo not drawn)
inactive: [1] 14.2% | [2] -33.1% | [3] -25.9% | [4] 15.3% | [5] -13.3% | [6] -5.2%

CCOc1ccc(P2(=S)SP(=S)(c3ccc(OCC)cc3)S2)cc1 (stereo not drawn)
inactive: [1] -11.3% | [2] -20.9% | [3] -13.2% | [4] 20% | [5] 17.1% | [6] -13.8%

CC12CCC(OC3OC(CO)C(OC4OC(CO)C(O)C(O)C4O)C(O)C3O)CC1CCC1C2CCC2(C)C(C3=CC(=O)OC3)CCC12O (stereo not drawn)
inactive: [1] 15.8% | [2] -3.95% | [3] -14.2% | [4] -7.95% | [5] 13.6% | [6] 6.85%
